The full data set covers some 7,900 targets. This sample favours those with a hit. About 0.6% of all pairs of compound and target were hits.
Experiments:
Experiment in all cases: log2 fold change, soluble protein after heating vs DMSO (PISA); higher = thermal stabilisation; K562 cells, 10 uM, 30 min; active = over 0.2 and 3.5 SD of the protein, either way, in both replicates (recomputed)
saracatinib = compound: CN1CCN(CCOc2cc(OC3CCOCC3)c3c(Nc4c(Cl)ccc5c4OCO5)ncnc3c2)CC1 [saracatinib]
Method in brief: (§1)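 K562 cells at 2×10^6 cells/mL were given 10 μM compound for 30 min. Aliquots then went through 3 min of heating across 48°C-58°C, were pooled, and were extracted in PBS with 0.5% NP-40 at 4°C, and the supernatant after 21,000xg for 90 min was quantified by TMTpro 16plex LC-MS/MS with channel sums equalised. Thermal stability relative to control samples, from duplicates, is given as log2 fold change.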

sotrastaurin = compound: CN1CCN(c2nc(C3=C(c4c[nH]c5ccccc45)C(=O)NC3=O)c3ccccc3n2)CC1 [sotrastaurin]
Method in brief: as §1

alvocidib = compound: CN1CC[C@H](c2c(O)cc(O)c3c(=O)cc(-c4ccccc4Cl)oc23)[C@H](O)C1 [alvocidib]
Method in brief: as §1

Tubastatin A = compound: CN1CCc2c(c3ccccc3n2Cc2ccc(C(=O)NO)cc2)C1 [Tubastatin A]
Method in brief: as §1

[1] = compound: CNC(=O)C1=CC=CC=C1NC2=NC(=NC=C2Cl)NC3=C(C=C(C=C3)N4CCOCC4)OC
Method in brief: as §1

defactinib = compound: CNC(=O)c1ccc(Nc2ncc(C(F)(F)F)c(NCc3nccnc3N(C)S(C)(=O)=O)n2)cc1 [defactinib]
Method in brief: as §1

rucaparib = compound: CNCc1ccc(-c2[nH]c3cc(F)cc4c3c2CCNC4=O)cc1 [rucaparib]
Method in brief: as §1

[2] = compound: CNc1nc(-c2ccc3c(N)n[nH]c3c2)cc(N2C[C@@H](C(=O)NC3CCCCC3)CC[C@H]2C)n1
Method in brief: as §1

encorafenib = compound: COC(=O)N[C@@H](C)CNc1nccc(-c2cn(C(C)C)nc2-c2cc(Cl)cc(NS(C)(=O)=O)c2F)n1 [encorafenib]
Method in brief: as §1

[3] = compound: COC(=O)[C@H](CCSC)NC(=O)C1=C(C=C(C=C1)NC[C@H](CS)N)C2=CC=CC=C2
Method in brief: as §1

[4] = compound: COC1=CC=C(C=C1)CN2C=CC3=C2C=C(C=C3)C(=O)NO
Method in brief: as §1

filanesib = compound: CON(C)C(=O)N1N=C(c2cc(F)ccc2F)S[C@@]1(CCCN)c1ccccc1 [filanesib]
Method in brief: as §1

zotarolimus = compound: CO[C@H]1C[C@@H]2CC[C@@H](C)[C@@](O)(O2)C(=O)C(=O)N2CCCC[C@H]2C(=O)O[C@H]([C@H](C)C[C@@H]2CC[C@H](n3cnnn3)[C@H](OC)C2)CC(=O)[C@H](C)/C=C(\C)[C@@H](O)[C@@H](OC)C(=O)[C@H](C)C[C@H](C)/C=C/C=C/C=C/1C [zotarolimus]
Method in brief: as §1

idasanutlin = compound: COc1cc(C(=O)O)ccc1NC(=O)[C@@H]1N[C@@H](CC(C)(C)C)[C@](C#N)(c2ccc(Cl)cc2F)[C@H]1c1cccc(Cl)c1F [idasanutlin]
Method in brief: as §1

alisertib = compound: COc1cc(Nc2ncc3c(n2)-c2ccc(Cl)cc2C(c2c(F)cccc2OC)=NC3)ccc1C(=O)O [alisertib]
Method in brief: as §1

[5] = compound: COc1cc2nc(-c3cc(F)ccc3O)nc(N[C@@H]3CNC[C@H]3C(C)(C)O)c2cc1OC
Method in brief: as §1

gefitinib = compound: COc1cc2ncnc(Nc3ccc(F)c(Cl)c3)c2cc1OCCCN1CCOCC1 [gefitinib]
Method in brief: as §1

[6] = compound: COc1cccc2cc(-c3nc([C@H]4CC[C@H](C(=O)O)CC4)n4ncnc(N)c34)[nH]c12
Method in brief: as §1

lapatinib = compound: CS(=O)(=O)CCNCc1ccc(-c2ccc3ncnc(Nc4ccc(OCc5cccc(F)c5)c(Cl)c4)c3c2)o1 [lapatinib]
Method in brief: as §1

pictilisib = compound: CS(=O)(=O)N1CCN(Cc2cc3nc(-c4cccc5[nH]ncc45)nc(N4CCOCC4)c3s2)CC1 [pictilisib]
Method in brief: as §1

Measured: log2 fold change

CPQ (UniProt Q9Y646)
inactive: saracatinib 0.039 | sotrastaurin -0.012 | alvocidib 0.045 | Tubastatin A 0.02 | [1] -0.049 | defactinib -0.035 | rucaparib -0.042 | [2] -0.031 | encorafenib 0.008 | [3] 0.006 | [4] -0.014 | filanesib -0.05 | zotarolimus -0.058 | idasanutlin -0.093 | alisertib -0.054 | [5] 0.01 | gefitinib 0.038 | [6] 0.047 | lapatinib -0.014 | pictilisib 0.027

CMTR1 (UniProt Q8N1G2)
UniProt Q8N1G2, sequence (Q8N1G2 whole entry, looked up): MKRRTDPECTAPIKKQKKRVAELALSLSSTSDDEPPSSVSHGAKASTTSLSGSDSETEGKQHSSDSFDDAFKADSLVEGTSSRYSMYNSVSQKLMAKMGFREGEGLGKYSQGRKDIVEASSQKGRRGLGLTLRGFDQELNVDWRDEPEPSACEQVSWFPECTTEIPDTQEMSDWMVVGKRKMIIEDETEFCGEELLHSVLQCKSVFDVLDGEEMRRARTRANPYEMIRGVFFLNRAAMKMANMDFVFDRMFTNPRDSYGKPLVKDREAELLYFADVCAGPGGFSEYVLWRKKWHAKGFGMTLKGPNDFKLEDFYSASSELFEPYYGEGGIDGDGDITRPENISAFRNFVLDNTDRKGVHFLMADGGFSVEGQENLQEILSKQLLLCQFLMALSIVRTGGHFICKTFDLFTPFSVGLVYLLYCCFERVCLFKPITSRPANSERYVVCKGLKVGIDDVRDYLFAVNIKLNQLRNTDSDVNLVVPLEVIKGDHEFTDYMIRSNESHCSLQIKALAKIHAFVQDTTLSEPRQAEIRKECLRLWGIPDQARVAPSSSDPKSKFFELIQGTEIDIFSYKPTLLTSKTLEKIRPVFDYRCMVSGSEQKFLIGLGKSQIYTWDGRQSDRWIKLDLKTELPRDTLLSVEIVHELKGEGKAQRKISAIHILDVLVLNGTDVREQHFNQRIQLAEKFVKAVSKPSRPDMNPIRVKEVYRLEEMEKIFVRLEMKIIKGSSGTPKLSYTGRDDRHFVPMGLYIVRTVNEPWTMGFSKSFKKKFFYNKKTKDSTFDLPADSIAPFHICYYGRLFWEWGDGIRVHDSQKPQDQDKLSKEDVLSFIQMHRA
inactive: saracatinib 0.009 | sotrastaurin 0.018 | alvocidib -0.053 | Tubastatin A -0.052 | [1] 0.045 | defactinib -0.026 | rucaparib 0.003 | [2] 0.099 | encorafenib 0.06 | [3] -0.091 | filanesib 0.001 | zotarolimus -0.013 | idasanutlin -0.052 | alisertib -0.026 | [5] 0.065 | gefitinib 0.025 | [6] 0.017 | lapatinib -0.012 | pictilisib 0.009
active: [4] -0.337

CDK5RAP3 isoform 4 (UniProt Q96JB5)
UniProt Q96JB5, sequence (Q96JB5 whole entry, looked up): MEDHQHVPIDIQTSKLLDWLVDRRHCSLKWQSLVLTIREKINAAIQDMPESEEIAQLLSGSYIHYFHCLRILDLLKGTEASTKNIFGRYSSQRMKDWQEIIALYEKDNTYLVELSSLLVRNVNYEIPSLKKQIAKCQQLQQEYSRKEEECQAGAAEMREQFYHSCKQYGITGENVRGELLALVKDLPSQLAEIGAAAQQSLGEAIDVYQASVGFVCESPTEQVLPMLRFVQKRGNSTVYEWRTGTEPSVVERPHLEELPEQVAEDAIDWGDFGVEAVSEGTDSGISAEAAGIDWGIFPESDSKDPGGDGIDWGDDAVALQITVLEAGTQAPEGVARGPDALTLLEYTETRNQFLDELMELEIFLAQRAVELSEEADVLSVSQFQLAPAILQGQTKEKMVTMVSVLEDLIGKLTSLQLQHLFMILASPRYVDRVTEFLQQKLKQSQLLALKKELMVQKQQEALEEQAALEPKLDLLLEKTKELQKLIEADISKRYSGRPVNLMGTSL
inactive: saracatinib -0.009 | sotrastaurin -0.099 | alvocidib -0.066 | Tubastatin A 0.024 | [1] 0.035 | defactinib -0.045 | rucaparib -0.029 | [2] 0.002 | encorafenib 0.033 | [3] -0.043 | [4] -0.008 | filanesib -0.085 | zotarolimus 0.026 | idasanutlin -0.091 | alisertib -0.001 | [5] 0.075 | gefitinib 0.024 | [6] 0.004 | lapatinib -0.034 | pictilisib -0.015

CASTOR2 (UniProt A6NHX0)
UniProt A6NHX0, sequence (A6NHX0 whole entry, looked up): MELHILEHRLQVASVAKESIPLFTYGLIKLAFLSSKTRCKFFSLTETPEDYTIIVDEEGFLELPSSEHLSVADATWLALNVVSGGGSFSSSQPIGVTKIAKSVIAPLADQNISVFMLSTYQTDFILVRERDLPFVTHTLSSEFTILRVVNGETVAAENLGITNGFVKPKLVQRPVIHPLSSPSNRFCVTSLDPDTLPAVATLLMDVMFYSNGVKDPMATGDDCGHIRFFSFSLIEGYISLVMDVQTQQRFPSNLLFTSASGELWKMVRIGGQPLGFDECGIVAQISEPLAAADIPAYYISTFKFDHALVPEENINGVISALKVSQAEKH
inactive: saracatinib 0.042 | sotrastaurin 0.039 | alvocidib 0.027 | Tubastatin A 0.036 | [1] -0.082 | defactinib -0.092 | rucaparib -0.048 | [2] 0.032 | encorafenib 0.04 | [3] 0 | [4] 0.04 | filanesib -0.042 | zotarolimus -0.038 | idasanutlin 0.027 | alisertib -0.08 | [5] 0.194 | gefitinib -0.053 | [6] 0.063 | lapatinib -0.108 | pictilisib -0.042

CA1 (UniProt P00915)
inactive: saracatinib 0.014 | sotrastaurin -0.001 | alvocidib -0.095 | Tubastatin A -0.013 | [1] 0.009 | defactinib -0.057 | rucaparib -0.036 | [2] -0.016 | encorafenib -0.002 | [3] 0.004 | [4] -0.022 | filanesib -0.002 | zotarolimus -0.006 | idasanutlin -0.044 | alisertib -0.032 | [5] -0.026 | gefitinib 0.022 | [6] 0.018 | lapatinib -0.045 | pictilisib 0.072

CALCOCO2 isoform 4 (UniProt Q13137)
UniProt Q13137, sequence (Q13137 whole entry, looked up): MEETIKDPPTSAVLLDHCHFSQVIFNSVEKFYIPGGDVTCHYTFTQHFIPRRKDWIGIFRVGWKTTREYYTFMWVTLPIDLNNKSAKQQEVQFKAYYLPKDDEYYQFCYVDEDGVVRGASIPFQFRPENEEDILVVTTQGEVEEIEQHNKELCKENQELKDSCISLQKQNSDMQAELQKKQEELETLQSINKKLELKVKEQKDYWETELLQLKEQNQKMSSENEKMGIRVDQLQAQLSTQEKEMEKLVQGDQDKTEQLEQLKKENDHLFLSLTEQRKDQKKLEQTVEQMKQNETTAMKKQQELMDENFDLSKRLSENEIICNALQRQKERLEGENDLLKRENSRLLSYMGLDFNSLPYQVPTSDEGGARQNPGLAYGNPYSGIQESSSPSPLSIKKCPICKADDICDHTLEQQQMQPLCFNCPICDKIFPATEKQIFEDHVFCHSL
inactive: saracatinib -0.03 | sotrastaurin -0.127 | alvocidib 0.033 | Tubastatin A 0.037 | [1] 0.012 | defactinib 0.017 | rucaparib -0.044 | [2] -0.034 | encorafenib 0.076 | [3] 0.021 | [4] -0.041 | filanesib -0.166 | zotarolimus -0.044 | idasanutlin 0.014 | alisertib 0 | [5] 0.018 | gefitinib -0.07 | [6] -0.08 | lapatinib 0 | pictilisib 0.031

CCDC9 (UniProt Q9Y3X0)
UniProt Q9Y3X0, sequence (Q9Y3X0 whole entry, looked up): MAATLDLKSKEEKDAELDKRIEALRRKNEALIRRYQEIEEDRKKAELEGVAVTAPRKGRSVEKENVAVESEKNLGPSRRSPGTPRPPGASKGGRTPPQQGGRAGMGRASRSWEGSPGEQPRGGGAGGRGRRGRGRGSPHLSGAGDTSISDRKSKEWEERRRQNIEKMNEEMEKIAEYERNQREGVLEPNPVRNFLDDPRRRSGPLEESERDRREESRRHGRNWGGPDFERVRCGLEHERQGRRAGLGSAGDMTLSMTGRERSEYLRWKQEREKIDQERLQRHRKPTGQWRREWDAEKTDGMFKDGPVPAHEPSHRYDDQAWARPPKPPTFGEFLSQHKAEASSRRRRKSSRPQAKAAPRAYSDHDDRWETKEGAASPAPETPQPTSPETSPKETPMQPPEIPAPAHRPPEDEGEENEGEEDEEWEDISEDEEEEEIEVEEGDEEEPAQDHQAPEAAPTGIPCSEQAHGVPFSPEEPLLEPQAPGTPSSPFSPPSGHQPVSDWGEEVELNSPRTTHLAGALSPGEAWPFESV
inactive: saracatinib 0.023 | sotrastaurin 0.077 | alvocidib 0.192 | Tubastatin A -0.046 | [1] -0.038 | defactinib 0.148 | rucaparib 0.116 | [2] -0.031 | encorafenib -0.021 | [3] 0.004 | [4] 0.057 | filanesib 0.021 | zotarolimus -0.11 | idasanutlin 0.018 | alisertib -0.035 | [5] 0.02 | gefitinib -0.078 | [6] -0.021 | lapatinib 0.003 | pictilisib -0.015

CDC37L1 (UniProt Q7L3B6)
UniProt Q7L3B6, sequence (Q7L3B6 whole entry, looked up): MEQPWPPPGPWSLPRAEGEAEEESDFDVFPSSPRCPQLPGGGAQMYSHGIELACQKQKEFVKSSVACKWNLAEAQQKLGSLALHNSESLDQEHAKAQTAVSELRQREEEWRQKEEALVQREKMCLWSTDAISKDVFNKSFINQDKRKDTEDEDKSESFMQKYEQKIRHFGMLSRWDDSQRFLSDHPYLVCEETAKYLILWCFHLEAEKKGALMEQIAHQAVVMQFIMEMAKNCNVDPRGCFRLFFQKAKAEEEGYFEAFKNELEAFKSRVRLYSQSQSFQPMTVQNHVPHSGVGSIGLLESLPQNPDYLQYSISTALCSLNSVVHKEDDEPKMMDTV
inactive: saracatinib -0.003 | sotrastaurin 0.021 | alvocidib -0.093 | [1] 0.002 | defactinib 0.059 | rucaparib -0.058 | [2] -0.013 | encorafenib 0.005 | [3] 0.018 | [4] -0.027 | filanesib 0.047 | zotarolimus -0.057 | idasanutlin -0.031 | alisertib -0.009 | [5] -0.106 | gefitinib 0.029 | [6] -0.037 | lapatinib 0.034 | pictilisib -0.051
active: Tubastatin A -0.308

CHEK1 (UniProt O14757)
active: sotrastaurin -0.271 | [1] -0.32 | [5] -0.805
inactive: saracatinib 0 | alvocidib -0.041 | Tubastatin A 0.09 | defactinib -0.031 | rucaparib -0.071 | [2] 0.003 | encorafenib 0.043 | [3] 0 | [4] 0.005 | filanesib -0.025 | zotarolimus -0.029 | idasanutlin -0.041 | alisertib -0.041 | gefitinib -0.06 | [6] 0.055 | lapatinib -0.007 | pictilisib 0.016

CHAMP1 (UniProt Q96JM3)
inactive: saracatinib 0.103 | sotrastaurin -0.007 | alvocidib -0.139 | Tubastatin A -0.036 | [1] -0.064 | defactinib -0.104 | rucaparib 0.053 | [2] -0.001 | encorafenib 0.048 | [3] 0.049 | [4] -0.001 | filanesib -0.008 | zotarolimus 0.07 | idasanutlin 0.005 | alisertib 0.006 | [5] 0.025 | gefitinib 0.029 | [6] 0.022 | lapatinib -0.065 | pictilisib 0.107

CAMKK2 (UniProt Q96RR4)
inactive: saracatinib 0.03 | sotrastaurin -0.042 | alvocidib 0.048 | Tubastatin A 0.105 | [1] 0.36 | defactinib -0.104 | rucaparib -0.084 | [2] -0.101 | encorafenib 0.057 | [3] 0.057 | [4] -0.063 | filanesib 0.085 | zotarolimus -0.077 | idasanutlin -0.091 | alisertib -0.377 | [5] 0.12 | gefitinib 0.019 | [6] 0.015 | lapatinib 0.025 | pictilisib 0.035

CBX1 (UniProt P83916)
inactive: saracatinib 0.073 | sotrastaurin -0.037 | alvocidib -0.026 | Tubastatin A 0.035 | [1] -0.018 | defactinib -0.143 | rucaparib -0.01 | [2] -0.02 | encorafenib -0.043 | [3] 0 | filanesib -0.016 | zotarolimus 0.008 | idasanutlin 0.038 | alisertib -0.059 | [5] -0.086 | gefitinib 0.021 | [6] 0.003 | lapatinib 0.037 | pictilisib -0.046
active: [4] 0.41

CAMSAP1 isoform 3 (UniProt Q5T5Y3)
UniProt Q5T5Y3, sequence (Q5T5Y3 whole entry, looked up): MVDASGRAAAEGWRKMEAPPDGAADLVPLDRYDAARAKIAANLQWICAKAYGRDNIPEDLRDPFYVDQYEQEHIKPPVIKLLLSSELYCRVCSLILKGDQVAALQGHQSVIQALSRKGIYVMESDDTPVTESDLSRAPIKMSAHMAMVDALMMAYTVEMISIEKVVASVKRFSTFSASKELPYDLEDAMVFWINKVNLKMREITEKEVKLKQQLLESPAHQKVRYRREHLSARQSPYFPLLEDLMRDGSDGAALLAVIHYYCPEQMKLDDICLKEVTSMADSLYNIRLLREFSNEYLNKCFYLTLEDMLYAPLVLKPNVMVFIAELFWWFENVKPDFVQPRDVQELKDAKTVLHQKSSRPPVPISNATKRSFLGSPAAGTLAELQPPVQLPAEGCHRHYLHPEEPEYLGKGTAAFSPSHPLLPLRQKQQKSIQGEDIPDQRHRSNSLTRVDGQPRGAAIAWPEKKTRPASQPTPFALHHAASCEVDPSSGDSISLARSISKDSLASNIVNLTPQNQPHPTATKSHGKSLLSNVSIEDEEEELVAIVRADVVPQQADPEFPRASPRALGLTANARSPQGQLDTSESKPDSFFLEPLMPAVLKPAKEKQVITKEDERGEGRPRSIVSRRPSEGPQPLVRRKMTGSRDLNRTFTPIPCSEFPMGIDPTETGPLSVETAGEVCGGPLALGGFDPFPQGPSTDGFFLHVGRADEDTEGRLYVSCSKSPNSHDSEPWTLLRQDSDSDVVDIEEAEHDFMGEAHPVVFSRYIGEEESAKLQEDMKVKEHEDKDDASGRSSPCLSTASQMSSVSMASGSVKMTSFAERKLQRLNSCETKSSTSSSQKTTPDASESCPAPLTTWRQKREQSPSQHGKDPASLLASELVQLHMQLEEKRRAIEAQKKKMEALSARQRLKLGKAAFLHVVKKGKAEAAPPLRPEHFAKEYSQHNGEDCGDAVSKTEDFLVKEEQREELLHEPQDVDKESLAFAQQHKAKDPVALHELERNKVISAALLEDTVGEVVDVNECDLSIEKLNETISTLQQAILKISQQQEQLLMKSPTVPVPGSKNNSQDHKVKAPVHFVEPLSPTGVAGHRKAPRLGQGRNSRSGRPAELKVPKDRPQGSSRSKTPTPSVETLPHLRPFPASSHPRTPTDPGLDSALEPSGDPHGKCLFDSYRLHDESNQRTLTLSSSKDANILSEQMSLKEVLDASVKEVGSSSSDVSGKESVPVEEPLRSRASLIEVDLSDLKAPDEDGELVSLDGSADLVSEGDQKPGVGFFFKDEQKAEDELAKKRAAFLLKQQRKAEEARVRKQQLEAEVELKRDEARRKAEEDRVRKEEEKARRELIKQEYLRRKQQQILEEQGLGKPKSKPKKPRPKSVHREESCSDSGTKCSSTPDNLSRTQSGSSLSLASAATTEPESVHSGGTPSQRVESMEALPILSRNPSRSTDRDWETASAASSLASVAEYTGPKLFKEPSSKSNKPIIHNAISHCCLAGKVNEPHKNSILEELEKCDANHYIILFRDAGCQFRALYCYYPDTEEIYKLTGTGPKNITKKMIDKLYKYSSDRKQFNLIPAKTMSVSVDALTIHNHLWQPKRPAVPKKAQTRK
inactive: saracatinib -0.084 | sotrastaurin -0.175 | alvocidib -0.027 | Tubastatin A 0.071 | [1] -0.191 | defactinib 0.051 | rucaparib 0.048 | [2] -0.071 | encorafenib 0.065 | [3] 0.017 | [4] 0.011 | filanesib -0.015 | zotarolimus 0.045 | idasanutlin 0.091 | alisertib 0.039 | [5] 0.169 | gefitinib -0.034 | [6] 0.056 | lapatinib 0.095 | pictilisib 0.118

COASY isoform 2 (UniProt Q13057)
inactive: saracatinib 0.003 | sotrastaurin -0.001 | alvocidib -0.12 | Tubastatin A -0.001 | [1] 0.035 | defactinib -0.065 | rucaparib 0.011 | [2] -0.03 | encorafenib 0.034 | [3] -0.029 | [4] 0.034 | filanesib -0.061 | zotarolimus 0.024 | idasanutlin -0.071 | alisertib -0.038 | [5] 0.01 | gefitinib -0.038 | [6] 0.045 | lapatinib 0.043 | pictilisib 0.028

COCH (UniProt O43405)
inactive: saracatinib 0.126 | sotrastaurin 0.01 | alvocidib 0.029 | Tubastatin A -0.036 | [1] 0.031 | defactinib 0.1 | rucaparib 0.011 | [2] -0.139 | encorafenib -0.074 | [3] 0.05 | [4] -0.018 | filanesib 0.024 | zotarolimus -0.018 | idasanutlin 0.077 | alisertib -0.063 | [5] -0.144 | gefitinib 0.131 | [6] -0.078 | lapatinib 0.049 | pictilisib 0.001

CHKA (UniProt P35790)
UniProt P35790, sequence (P35790 whole entry, looked up): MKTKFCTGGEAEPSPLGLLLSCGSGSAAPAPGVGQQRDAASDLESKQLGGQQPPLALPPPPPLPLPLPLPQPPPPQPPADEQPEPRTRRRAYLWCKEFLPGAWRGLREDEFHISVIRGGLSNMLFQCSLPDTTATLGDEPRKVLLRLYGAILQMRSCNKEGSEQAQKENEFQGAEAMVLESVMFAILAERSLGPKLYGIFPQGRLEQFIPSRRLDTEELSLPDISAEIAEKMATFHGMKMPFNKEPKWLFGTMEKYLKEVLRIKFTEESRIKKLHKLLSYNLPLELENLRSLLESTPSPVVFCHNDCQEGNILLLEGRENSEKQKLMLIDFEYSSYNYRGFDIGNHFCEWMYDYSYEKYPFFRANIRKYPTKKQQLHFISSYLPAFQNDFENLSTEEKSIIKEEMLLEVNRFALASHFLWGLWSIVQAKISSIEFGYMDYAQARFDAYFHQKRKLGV
inactive: saracatinib 0.028 | sotrastaurin 0.107 | alvocidib 0.064 | Tubastatin A 0.148 | [1] -0.033 | defactinib 0.006 | rucaparib 0.046 | [2] -0.027 | encorafenib -0.107 | [3] 0.056 | [4] -0.021 | filanesib 0.02 | zotarolimus -0.148 | idasanutlin -0.009 | alisertib -0.032 | [5] 0.065 | gefitinib -0.016 | [6] 0.004 | lapatinib -0.013 | pictilisib 0.041
